# Pf growth 48h: inhibits P. falciparum growth in the first generation, 48 h. P. falciparum luciferase growth in erythrocytes, 48 h. Potency, µM (top dose mostly 28.7 µM), without a hit: top-dose activity change, negative = inhibition, most hits filed as inhibitors. 310,000 tested, 5.9% active. AID 504832; note: potency is the fitted concentration of half-maximal effect; % is set by controls: 0 for no effect and ±100 for the full control effect
#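 Growth was read as firefly luciferase luminescence after a 48 h, 37 C, 5% CO2 exposure of compounds to reporter-bearing P. falciparum cultures (0.1% parasitemia, 2% hematocrit final) in Albumax-supplemented RPMI 1640.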
# Shiga toxin inh: inhibitors of Shiga toxin in Vero cells; Vero cells, Shiga toxin protein synthesis inhibition reporter; inhibition, % at 38.7 µM; 290,000 tested, 9.2% active; in the data active = inhibition mostly above about 28%, no sharp cut-off; inactive = mostly below about 43%; note: 0% is about no effect
# CHX counter: counter-screen for Shiga toxin inhibitors: cycloheximide protein synthesis inhibition; cell reporter, cycloheximide protein synthesis inhibition counterscreen; max response, %; AID 2314; 300,000 tested, 12% active; in the data active = max response mostly above about 13%, no sharp cut-off; inactive = mostly below about 14%; note: read at 38.3 µM for the half of the compounds with a filed dose; 0% is about no effect
# Pf growth 96h: P. falciparum growth inhibition at 96 hour, primary screen for plastid delayed-death inhibitors. 320,000 tested, 6.9% active. Potency, µM (doses to about 28.7 µM), inactives show top-dose activity change, negative = inhibition, usual class: inhibitors. AID 504834. P. falciparum luciferase reporter growth, 96 h; note: potency is the fitted concentration of half-maximal effect; % is set by controls: 0 for no effect and ±100 for the full control effect
#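 Readout is luminescence from an integrated firefly luciferase in P. falciparum. Red cells, 2% hematocrit and 0.05% parasitemia final, were cultured with compound through two parasite generations (96 hours) at 37 C, 5% CO2.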
# * hit, by the source's call; ? = inconclusive; . = not tested or not shown; [ ] = dose if it differs, or a comment. Hits are enriched below; roughly 21% of the tested compounds scored in any of these assays. Unless noted, calls come from the whole dose curve; as a rule, active = well fitted inhibition curve with a large enough effect; inconclusive = small, poorly fitted or top-dose-only effect, or another doubt; inactive = no such curve, though single readings can be large or run the other way.
SMILES,Pf growth 48h,Shiga toxin inh,CHX counter,Pf growth 96h
O=C(/C=C/c1ccccc1)Nc1cccnc1Oc1ccccc1F,1.1%,75.6*,62.2*,44.5%
O=C(O)c1ccc(-c2ccccc2Cl)o1,2.2%,20.1,-2.3,.
COC(=O)c1cc(S(=O)(=O)N2c3ccccc3CC2C)cn1C (stereo unspecified),-7.5%,-5.6,-2.5,20.1%
Cc1ccc(-c2csc(N(C)C(=O)c3c(C)nn(-c4ccccc4)c3Cl)n2)cc1,11.7µM*,-6.7,-0.4,?
CCn1cc(Br)c(C(=O)Nc2ccc(F)cc2F)n1,31.8%,44.6*,24.9*,36.9%
COCCN(C(=O)COC(=O)c1sccc1C)c1c(N)n(Cc2ccccc2)c(=O)[nH]c1=O,18.4%,-26.4,-5.5,-23.7%
Cc1ccc(C(=O)Nc2ncccc2S(=O)(=O)c2ccccc2)cc1,61.5%,66.3*,12.0*,127.7%
COc1ccccc1CNC(=O)Cc1c[nH]c2ccccc12,-14.1%,25.3,-3.2,?
CC(=O)OCON[N+]([O-])=NC(C)C,.,-6.1,12.1,.
Cc1c(Cl)cccc1NC(=S)Nc1ccc2[nH]c(=O)[nH]c2c1,-18.0%,-0.6,3.1,-12.4%
COc1ccc(C(=O)c2ccc(N3CCOCC3)c([N+](=O)[O-])c2)cc1,10.4%,-2.8,-2.2,18.9%
COc1cc(NC(=O)c2ccccc2Cl)ccc1NC(=O)c1cccs1,141.8%,105.0*,45.6*,26.0%
CN(C)c1ccc(C(=O)N2CCCC2)cc1,43.3%,4.1,9.8,11.7µM*
Cn1c(=O)c2c(nc(CN3CCN(c4ccccc4)CC3)n2Cc2ccccc2Cl)n(C)c1=O,6.57µM*,14.6,2.6,?
O=C(NCCc1cccc(Cl)c1)c1cccc(-n2cnnn2)c1,13.6%,.,.,3.1%
O=C(CCC(=O)N1CCN(c2ccccn2)CC1)Nc1nnc(C(F)(F)F)s1,-3.3%,-1.1,-3.3,?
Cc1cc(Nc2ccc(Br)cc2)nc(-c2ccccc2O)n1,96.5%,18.3,13.7,-9.9%
Cc1ccc(S(=O)(=O)NCC(=O)OCC(=O)N(C)C2CCCCC2)cc1,-8.2%,.,.,1.5%
COc1ccc(S(=O)(=O)N(C)c2nc3ccccc3n3c(CC(C)C)nnc23)cc1,?,0.2,-3.2,?
COc1cccc(-n2nnnc2SCC(=O)Nc2ccc(NC(C)=O)cc2)c1,33.6%,14.1,-1.9,29.8%
CCC(=O)N1CCN(c2ccccc2NC(=O)c2ccc(-c3cccc([N+](=O)[O-])c3)o2)CC1,8.28µM*,-10.5,9.6,4.5%
Cc1cc(C(c2nnnn2Cc2ccccc2)N2CCOCC2)c(C)n1-c1ccc2c(c1)OCO2 (stereo unspecified),9.28µM*,41.6*,17.8*,21.6%
Cn1c(SCc2ccc3c(c2)OCO3)nnc1-c1ccccc1,5.1%,21.9*,15.5*,28.3%
O=C(CN(C(=O)CCC(=O)Nc1nccs1)c1ccccc1F)NCCc1ccccc1,-19.4%,-9.8,-2.4,?
O=c1c2ccccc2n(Cc2ccc(F)cc2)c(=O)n1C1CCCC1,?,-7.2,1.2,13.1µM*
SMILES,Pf growth 48h,Shiga toxin inh,CHX counter,Pf growth 96h
CCCCNC(=O)/C(=C\c1ccc([N+](=O)[O-])o1)NC(=O)c1ccccc1,?,50.3,16.0,-18.7%
CCOc1ccc2[nH]c(=O)c(CN(Cc3ccco3)Cc3nnnn3Cc3ccccc3)cc2c1,-18.0%,-11.6,6.3,-17.3%
COc1ccc(C)cc1NC(=O)c1cnc2n(c1=O)CCS2,27.2%,6.0,10.1*,?
Cc1nnsc1C(=O)N/N=C/c1ccc(OC(F)(F)F)cc1,?,64.3*,23.3*,10.8%
O=C(CCNC(=O)C1CCN(S(=O)(=O)c2ccc(F)cc2)CC1)NCCc1ccc(Cl)cc1,20.7%,6.8,-2.1,?
CC(NC(=O)CCOc1ccccc1)c1ccccc1 (stereo unspecified),.,22.7,12.5,7.0%
CCc1nc(NCCC(C)C)c(C#N)c2c1CCCC2,.,-11.0,-0.8,-15.4%
COC(=O)c1cc(S(=O)(=O)NCc2ccc(S(N)(=O)=O)cc2)oc1C,1.9%,19.8,-1.1,5.4%
Cc1ccc(NC(=O)c2cc3ccccc3o2)nc1,-20.7%,.,.,327.2%
O=C(CCc1ccc(Oc2cc([N+](=O)[O-])cc([N+](=O)[O-])c2)cc1)N1CCCCC1,11.7µM*,20.4,10.5,?

# Bioassay records: PubChem, National Center for Advancing Translational Sciences (NCATS)
